{"source": "paper PMC13494018", "note": "A number with no mark means an inactive call. How the calls were made is not given here."}
{"target": "VTCN1, Q7Z7D3", "sequence (Q7Z7D3 whole entry)": "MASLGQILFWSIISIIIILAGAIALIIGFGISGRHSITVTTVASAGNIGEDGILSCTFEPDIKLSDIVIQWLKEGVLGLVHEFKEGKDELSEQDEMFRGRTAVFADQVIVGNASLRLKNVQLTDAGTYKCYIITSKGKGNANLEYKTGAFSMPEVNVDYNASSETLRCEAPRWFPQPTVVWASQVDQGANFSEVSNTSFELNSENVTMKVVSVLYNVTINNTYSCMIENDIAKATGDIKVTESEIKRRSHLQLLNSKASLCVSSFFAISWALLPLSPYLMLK"}
{"binder": "design_597_f3dcd2b3-c7aa-4b15-88bc-bbb8d01a18cd_2160_dldesign_0_cycle1_af2pred (protein) NATEIYREGREKAKELAKKGGKLVKDGEEFARRLVAAANTYFADPEEGEKQLDELIKEAEKESPEAAKIAKEVLKAAKEYLKKLDEEG", "binding in a display sort": "not found"}
{"binder": "design_597_f3dcd2b3-c7aa-4b15-88bc-bbb8d01a18cd_2241_dldesign_0_cycle1_af2pred (protein) EAAAIAKEAAAVAEEAAKKEEDPGKAEALKKAAKRIKAAAAGTKFEIASAVASAAEQAEWVGYPKEVVDKLEAKAEKIEKA", "binding in a display sort": "not found"}
{"binder": "design_597_f3dcd2b3-c7aa-4b15-88bc-bbb8d01a18cd_2262_dldesign_0_cycle1_af2pred (protein) AEAEEALKAAKAAAAKAKEAADAAIADPATKAAGEKAKKLIEAREKKAEANASDVRVLQSAVEFFNHMAAALKKILA", "binding in a display sort": "not found"}
{"binder": "design_597_f3dcd2b3-c7aa-4b15-88bc-bbb8d01a18cd_2297_dldesign_0_cycle1_af2pred (protein) MEEAEKLLKKAEEAAKKGDAETAKKLAEELRELSKKEKDKEKAAAYSEAAFEAKGYAFLAEIKQEKKKELE", "binding in a display sort": "not found"}
{"binder": "design_597_f3dcd2b3-c7aa-4b15-88bc-bbb8d01a18cd_2332_dldesign_0_cycle1_af2pred (protein) SVVEEVKEEAKKAIEEGKKGDAGTAAALGYEAKALAEQKAKLYPEEAEELKKIAEEVKKEAKEIAEKKLKEKKAA", "binding in a display sort": "not found"}
{"binder": "design_597_f3dcd2b3-c7aa-4b15-88bc-bbb8d01a18cd_2336_dldesign_0_cycle1_af2pred (protein) AQAAKVAAALAAAEKRLAISTARAKELAKKNPQAGYEYMEIRTDHMAAALAKVDPAAGAEVKARGAALAAEIKA", "binding in a display sort": "not found"}
{"binder": "design_597_f3dcd2b3-c7aa-4b15-88bc-bbb8d01a18cd_2339_dldesign_0_cycle1_af2pred (protein) AKALRYAGRAEIYMELAETAAKLAIEAAKKDPAEGKKYLEKMKEKVKKAVELAEKADPALAKEYEAKGKELIEKAEKAIKAQIEKA", "binding in a display sort": "not found"}
{"binder": "design_597_f3dcd2b3-c7aa-4b15-88bc-bbb8d01a18cd_2357_dldesign_0_cycle1_af2pred (protein) NEEIKAKQLAGRLEALADSLKSAAEKAAKETKDPEKAKKLKEIAKEAEKAVEEAKKKIKEGKAEEAYKEGKEKVEKAKKEVEKIAKE", "binding in a display sort": "not found"}
{"binder": "design_597_f3dcd2b3-c7aa-4b15-88bc-bbb8d01a18cd_2381_dldesign_0_cycle1_af2pred (protein) AAAEAAAAAAKAAAKAEAAKHLEKAFDLIADGGTVEEVEKEAEKAIEYAAKADEKYKKLAERTAKRIIENAKIAAKREEEN", "binding in a display sort": "not found"}
{"binder": "design_597_f3dcd2b3-c7aa-4b15-88bc-bbb8d01a18cd_2462_dldesign_0_cycle1_af2pred (protein) DPLREAAKAAVEAMGKAAKEVGLTKEASELAGLVHEALSAAKAGIHAKEILKEAAEAAKKAAEEYPEAKELFEKVAKEVEKMEKLV", "binding in a display sort": "not found"}
{"binder": "design_597_f3dcd2b3-c7aa-4b15-88bc-bbb8d01a18cd_2474_dldesign_0_cycle1_af2pred (protein) MKADEEAAKKAAAARDTAFDKIAAGEDPQAAYDAAKAEMKKIAEEYGVSPETKEKIEKGIKALERFAAAAAKAAA", "binding in a display sort": "not found"}
{"binder": "design_597_f3dcd2b3-c7aa-4b15-88bc-bbb8d01a18cd_2475_dldesign_0_cycle1_af2pred (protein) MTPLEESAAKAQEAREEAAEKEQKGKLLAEKGNYKEGAKEYKKGAEELKKAAKFAEEAGDKEAAERLKKRAERLEKLAKEYEKKAK", "binding in a display sort": "not found"}
{"binder": "design_598_15ab41e9-cad4-4381-8935-81f74b313fe8_13_dldesign_0_cycle1_af2pred (protein) AEKSREEGVKKAEEAAKLAKEAGLEEKAKKIKEAAKKAAKTGTDEDLKELSKTALEAAKLADPEKGAKISELRVEAAGYFELARIQ", "binding in a display sort": "not found"}
{"binder": "design_598_15ab41e9-cad4-4381-8935-81f74b313fe8_72_dldesign_0_cycle1_af2pred (protein) SELVKKASDLYRELVRKAREVAEKAGKAGDPEEAKKLAGDAVWAAQENVEEGIKIAKELGKKTGVEKEVEEFIKLMKEYAKALEEVSN", "binding in a display sort": "not found"}
{"binder": "design_598_15ab41e9-cad4-4381-8935-81f74b313fe8_88_dldesign_0_cycle1_af2pred (protein) GSAKELAEKLRYVNRKIKEAGELAKELEKAGYPEEAKKLRELAQKARDALMAGDLDAAYKAAKELEEKIKEAKKKLEA", "binding in a display sort": "not found"}
{"binder": "design_598_15ab41e9-cad4-4381-8935-81f74b313fe8_121_dldesign_0_cycle1_af2pred (protein) MMEKKKKEAEIKRDAAIEQAKTIVEANKDKPFEEILEKVEKSVERFKESIEKIDPEIGKEEGEKARKESEEIVKKASEA", "binding in a display sort": "not found"}
{"binder": "design_598_15ab41e9-cad4-4381-8935-81f74b313fe8_127_dldesign_0_cycle1_af2pred (protein) SAMDLLLEILDYNDEALKAAKEGNKEEMEKYIKKAFEIAEELGKKYGPEAEERAKRYVEKAKKEAEEIYKK", "binding in a display sort": "not found"}
{"binder": "design_598_15ab41e9-cad4-4381-8935-81f74b313fe8_148_dldesign_0_cycle1_af2pred (protein) MAEEAKKTSDAIREMVKIAKEAGKEVAGSPEAQKKIAAARDKAMDAVAAGEDPEEQLKKAKEEIEAVVAEEKA", "binding in a display sort": "not found"}
{"binder": "design_598_15ab41e9-cad4-4381-8935-81f74b313fe8_205_dldesign_0_cycle1_af2pred (protein) DFKAKADAEATLERAEQAEKAAKKIGEELAKLAEEAKKLAEAGLKSDDPEKREALTKAARELLKELQKLGKEKKEK", "binding in a display sort": "not found"}
{"binder": "design_598_15ab41e9-cad4-4381-8935-81f74b313fe8_231_dldesign_0_cycle1_af2pred (protein) AEAELARAREVAKRVAEKLREAAKEAEKIDPEVAEKGRKVAEAAEAATAGTVEEIAAATQEARQALAEAEFLVKK", "binding in a display sort": "not found"}
{"binder": "design_598_15ab41e9-cad4-4381-8935-81f74b313fe8_273_dldesign_0_cycle1_af2pred (protein) SMAKKIEEGKKLAEELREAVRTAQAIGARLDALVAADPSVAPLATEIRAKASEAIFKIADGKEEEGKALMEEATALAAAAEAAAAAAA", "binding in a display sort": "not found"}
{"binder": "design_598_15ab41e9-cad4-4381-8935-81f74b313fe8_686_dldesign_0_cycle1_af2pred (protein) SPTEMQEALTDADGYAVLAKNAGIEEVAKKAKEAAKKIKELIKQARADPSKAPELAKKAKELAKEAEKEFEKAKKEFE", "binding in a display sort": "not found"}
{"binder": "design_598_15ab41e9-cad4-4381-8935-81f74b313fe8_790_dldesign_0_cycle1_af2pred (protein) MEKEAEKFAEEGKKKVEELKKKLEENKDNAEKNEELAKKARELAKEFEEEGKKAPEEMRKKLAEIAQEAREVAAEAKGLAIIAKEK", "binding in a display sort": "not found"}
{"binder": "design_598_15ab41e9-cad4-4381-8935-81f74b313fe8_801_dldesign_0_cycle1_af2pred (protein) AEKEKKIEELEAKAKEYEAKGKAAEAAGDYKTAAEYYEKAADAYLEMAKVDPEKAEEYIKKAQELYRKSIQYEAKASAA", "binding in a display sort": "not found"}
{"binder": "design_598_15ab41e9-cad4-4381-8935-81f74b313fe8_887_dldesign_0_cycle1_af2pred (protein) GEEKSRAAAEALRAATRAVRAAAATAAAADPATAAAVRAAWAAAVKADDLADAEAALRAAAAAATDPATRALLNAAADAYATIAAIA", "binding in a display sort": "not found"}
{"binder": "design_598_15ab41e9-cad4-4381-8935-81f74b313fe8_1028_dldesign_0_cycle1_af2pred (protein) SDEKLAAEASQVGLELKAEVKAGNANPEIKEKLSKEALEKAEKAVKEFEKKSPAAGKVAKEMLKKIKEAAKE", "binding in a display sort": "not found"}
{"binder": "design_598_15ab41e9-cad4-4381-8935-81f74b313fe8_1042_dldesign_0_cycle1_af2pred (protein) NLEELIKKAIKAAEKGDAKGAVTYVMDAGAEAGDMKLAVEVGRKIQELLATDPAAGKAASAALIKEAGKKFL", "binding in a display sort": "not found"}
{"binder": "design_598_15ab41e9-cad4-4381-8935-81f74b313fe8_1154_dldesign_0_cycle1_af2pred (protein) EKAKKAAEYSSEAAKHAIKAAKLLKEAGAPQEVLNLLQEAIVNMDKAAEYYAAAMEAAKKNPELGPEIQAELKKAEEHTKKANELL", "binding in a display sort": "not found"}
{"binder": "design_598_15ab41e9-cad4-4381-8935-81f74b313fe8_1188_dldesign_0_cycle1_af2pred (protein) KEEEEKKKEEEWKKKADAEAAIEQGKNALEAAKKDPSKAKEAAKVAKKLAKRAPEAKEELEKIAKEAEAIGKA", "binding in a display sort": "not found"}
{"binder": "design_598_15ab41e9-cad4-4381-8935-81f74b313fe8_1263_dldesign_0_cycle1_af2pred (protein) GMEEIEKRNEEVKKKAEELKKQVEKAEKLAEKGDPEGKKLAEETKKKAIELAKSNPEAEPEVKTEITEIAVEAQGIEHLMKIK", "binding in a display sort": "not found"}
{"binder": "design_598_15ab41e9-cad4-4381-8935-81f74b313fe8_1360_dldesign_0_cycle1_af2pred (protein) DPAQAAFTAKAKERAEQLKALAKEFPEEAEKLTKLAEEGLKLAAGDAETQKKAAEKLQEAYELAAEARAKKA", "binding in a display sort": "not found"}
{"binder": "design_598_15ab41e9-cad4-4381-8935-81f74b313fe8_1361_dldesign_0_cycle1_af2pred (protein) DETKKALAEMSELRHQLDAEAKWYEKHAKESEKYKEAAKEAKEGADYAKKALKKAKEGTPEEALKAAKEALEELKKKEEKVEKLFKEA", "binding in a display sort": "not found"}
{"binder": "design_598_15ab41e9-cad4-4381-8935-81f74b313fe8_1370_dldesign_0_cycle1_af2pred (protein) AEFAVKILETLAERVPPEYAVVAREAAEIVKEKGAEGAREAARLVREAAERNPELPEEHRKAMLNAARVLEILAEAE", "binding in a display sort": "not found"}
{"binder": "design_598_15ab41e9-cad4-4381-8935-81f74b313fe8_1412_dldesign_0_cycle1_af2pred (protein) DSPAMQLNEALTDAKYAADKIKEVDPSLAPEAQALYDKVKALLEKARKGDAATVAAAAKEAKALAEQAEKLLKQAKERAKKA", "binding in a display sort": "not found"}
{"binder": "design_598_15ab41e9-cad4-4381-8935-81f74b313fe8_1419_dldesign_0_cycle1_af2pred (protein) DIAKVTQQAQEELTEYAFKVPELKEEFDAARKESVKLGKEGASTSPEAAEKASKEIKKITEEMKKKAEEAL", "binding in a display sort": "not found"}
{"binder": "design_598_15ab41e9-cad4-4381-8935-81f74b313fe8_1446_dldesign_0_cycle1_af2pred (protein) IDSKKASELIREAVRNAQKAGEIAKSLPNGEEIKKRVAEALLLAIDPETAEEGIKLLEELAKEAEELNPEAGKHIKEAAEHLKKFAEL", "binding in a display sort": "not found"}
{"binder": "design_598_15ab41e9-cad4-4381-8935-81f74b313fe8_1476_dldesign_0_cycle1_af2pred (protein) SEEKKKEEEKKVKEAEKLAKKAKEAAKKGDVKTAKEYYEKAKKIAKEVKKEGSKELATKAANAAQEAYQAYREAEAKA", "binding in a display sort": "not found"}
{"binder": "design_598_15ab41e9-cad4-4381-8935-81f74b313fe8_1538_dldesign_0_cycle1_af2pred (protein) KEEAKKKVEEARKLVEEAKKLIEKGEYEKGLKLAEEAAELAHKTSVKYGAGEAEKVYKEASKVISLAWAKLAEAKK", "binding in a display sort": "not found"}
